Test results taken from PubChem BioAssay AID1159580 (chemical genetic matrix, 2015).
About 2,000 (36%) of roughly 5,500 compounds were called active. Another 18% or so got no clear call; they are omitted. Cut-off read from the data, not from the text of the source: active = normalized growth mostly below about 0.91 (no sharp cut-off); inconclusive = no clear call, values can overlap the other calls; inactive = mostly above about 0.92. The list shows a part of the results.

Test: chemical genetic growth profiling, strain panel (AID 1159580);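 note: tested at 20 µM; growth read once vehicle control cultures reached saturation at 30 °C; 1 = growth at the plate median or of vehicle wells; lower values mean less growth of the strain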
Conditions: growth OD

Measured: normalized growth

CN[C@H](CC(=O)O)C(=O)O
inactive: S. cerevisiae deletion strains, locus YJR066W, strain TOR1, stronger effect = lower value 0.949 | S. cerevisiae deletion strains, locus YJR075W, strain HOC1, stronger effect = lower value 0.988 | S. cerevisiae deletion strains, locus YKL009W, strain mrt4, stronger effect = lower value 0.938 | S. cerevisiae deletion strains, locus YKL068W, stronger effect = lower value 1.01 | S. cerevisiae deletion strains, locus YKL085W, strain MDH1 (second series), stronger effect = lower value 1.01 | S. cerevisiae deletion strains, locus YKL085W, strain MDH1, stronger effect = lower value 1.01 | S. cerevisiae deletion strains, locus YKL160W, strain elf1, stronger effect = lower value 1.02 | S. cerevisiae deletion strains, locus YKL190W, strain CNB1, stronger effect = lower value 0.999 | S. cerevisiae deletion strains, locus YKR001C, strain vps1, stronger effect = lower value 0.989 | S. cerevisiae deletion strains, locus YKR026C, strain gcn3, stronger effect = lower value 1.02 | S. cerevisiae deletion strains, locus YKR091W, strain srl3, stronger effect = lower value 1.02 | S. cerevisiae deletion strains, locus YLL001W, strain dnm1, stronger effect = lower value 1.03 | S. cerevisiae deletion strains, locus YLL026W, stronger effect = lower value 1.03 | S. cerevisiae deletion strains, locus YLL041C, strain sdh2, stronger effect = lower value 1.01 | S. cerevisiae deletion strains, locus YLR027C, strain aat2, stronger effect = lower value 1.03 | S. cerevisiae deletion strains, locus YLR039C, strain RIC1, stronger effect = lower value 0.962 | S. cerevisiae deletion strains, locus YLR058C, strain SHM2, stronger effect = lower value 0.989 | S. cerevisiae deletion strains, locus YLR102C, strain apc9, stronger effect = lower value 0.989 | S. cerevisiae deletion strains, locus YLR113W, strain HOG1, stronger effect = lower value 1.07 | S. cerevisiae deletion strains, locus YLR221C, strain rsa3, stronger effect = lower value 1 | S. cerevisiae deletion strains, locus YLR258W, strain gsy2, stronger effect = lower value 1.02 | S. cerevisiae deletion strains, locus YLR262C, strain YPT6 (second series), stronger effect = lower value 1.01 | S. cerevisiae deletion strains, locus YLR262C, strain YPT6, stronger effect = lower value 0.936 | S. cerevisiae deletion strains, locus YLR268W, strain sec22, stronger effect = lower value 0.991 | S. cerevisiae deletion strains, locus YLR320W, strain mms22, stronger effect = lower value 0.992 | S. cerevisiae deletion strains, locus YLR330W, strain CHS5, stronger effect = lower value 0.991 | S. cerevisiae deletion strains, locus YLR342W, strain FKS1 (second series), stronger effect = lower value 0.983 | S. cerevisiae deletion strains, locus YLR342W, strain FKS1, stronger effect = lower value 1.02 | S. cerevisiae deletion strains, locus YLR357W, strain rsc2, stronger effect = lower value 0.995 | S. cerevisiae deletion strains, locus YLR370C, strain arc18, stronger effect = lower value 1.02 | S. cerevisiae deletion strains, locus YLR371W, strain rom2, stronger effect = lower value 0.997 | S. cerevisiae deletion strains, locus YLR384C, strain iki3, stronger effect = lower value 1.03 | S. cerevisiae deletion strains, locus YLR418C, strain cdc73, stronger effect = lower value 0.947 | S. cerevisiae deletion strains, locus YML016C, strain PPZ1, stronger effect = lower value 0.989 | S. cerevisiae deletion strains, locus YML032C, strain rad52, stronger effect = lower value 0.964 | S. cerevisiae deletion strains, locus YML120C, strain ndi1, stronger effect = lower value 1.03 | S. cerevisiae deletion strains, locus YML124C, strain tub3, stronger effect = lower value 0.99 | S. cerevisiae deletion strains, locus YMR058W, strain fet3, stronger effect = lower value 1.01 | S. cerevisiae deletion strains, locus YMR078C, strain ctf18, stronger effect = lower value 0.98 | S. cerevisiae deletion strains, locus YMR125W, strain sto1, stronger effect = lower value 1.08 | S. cerevisiae deletion strains, locus YMR129W, stronger effect = lower value 1.01 | S. cerevisiae deletion strains, locus YMR205C, strain PFK2, stronger effect = lower value 1.03 | S. cerevisiae deletion strains, locus YMR223W, strain ubp8, stronger effect = lower value 0.937 | S. cerevisiae deletion strains, locus YMR231W, strain pep5, stronger effect = lower value 0.998 | S. cerevisiae deletion strains, locus YMR307W, strain GAS1, stronger effect = lower value 0.89 | S. cerevisiae deletion strains, locus YNL067W, strain RPL9B, stronger effect = lower value 1.02 | S. cerevisiae deletion strains, locus YNL071W, strain lat1, stronger effect = lower value 1.02 | S. cerevisiae deletion strains, locus YNL153C, strain GIM3, stronger effect = lower value 1.03 | S. cerevisiae deletion strains, locus YNL183C, strain NPR1, stronger effect = lower value 0.992 | S. cerevisiae deletion strains, locus YNL209W, strain ssb2, stronger effect = lower value 1.01 | S. cerevisiae deletion strains, locus YNL233W, strain BNI4, stronger effect = lower value 1.01 | S. cerevisiae deletion strains, locus YNL248C, strain rpa49, stronger effect = lower value 0.98 | S. cerevisiae deletion strains, locus YNL250W, strain rad50, stronger effect = lower value 0.941 | S. cerevisiae deletion strains, locus YNL271C, strain bni1, stronger effect = lower value 0.977 | S. cerevisiae deletion strains, locus YNL298W, strain CLA4, stronger effect = lower value 0.972 | S. cerevisiae deletion strains, locus YNL307C, strain MCK1, stronger effect = lower value 0.976 | S. cerevisiae deletion strains, locus YNL322C, strain KRE1 (second series), stronger effect = lower value 1.03 | S. cerevisiae deletion strains, locus YNR049C, strain mso1, stronger effect = lower value 1.02 | S. cerevisiae deletion strains, locus YNR052C, strain pop2, stronger effect = lower value 0.978 | S. cerevisiae deletion strains, locus YOL006C, strain TOP1, stronger effect = lower value 1.06 | S. cerevisiae deletion strains, locus YOL012C, strain htz1 0.629 | S. cerevisiae deletion strains, locus YOL147C, strain pex11, stronger effect = lower value 0.984 | S. cerevisiae deletion strains, locus YOR001W, strain rrp6, stronger effect = lower value 1.02 | S. cerevisiae deletion strains, locus YOR061W, strain CKA2, stronger effect = lower value 0.994 | S. cerevisiae deletion strains, locus YOR069W, strain VPS5, stronger effect = lower value 0.991 | S. cerevisiae deletion strains, locus YOR070C, strain gyp1, stronger effect = lower value 1.01 | S. cerevisiae deletion strains, locus YOR080W, strain dia2, stronger effect = lower value 1.03 | S. cerevisiae deletion strains, locus YOR083W, strain WHI5, stronger effect = lower value 1.02 | S. cerevisiae deletion strains, locus YOR106W, strain vam3, stronger effect = lower value 1.01 | S. cerevisiae deletion strains, locus YOR136W, strain idh2, stronger effect = lower value 0.991 | S. cerevisiae deletion strains, locus YOR144C, strain elg1, stronger effect = lower value 0.99 | S. cerevisiae deletion strains, locus YOR184W, strain ser1, stronger effect = lower value 0.936 | S. cerevisiae deletion strains, locus YOR231W, strain MKK1, stronger effect = lower value 1.1 | S. cerevisiae deletion strains, locus YOR265W, strain rbl2, stronger effect = lower value 1.03 | S. cerevisiae deletion strains, locus YOR270C, strain vph1, stronger effect = lower value 1 | S. cerevisiae deletion strains, locus YOR290C, strain snf2, stronger effect = lower value 1.01 | S. cerevisiae deletion strains, locus YOR316C, strain cot1, stronger effect = lower value 0.991 | S. cerevisiae deletion strains, locus YPL051W, strain arl3, stronger effect = lower value 1.02 | S. cerevisiae deletion strains, locus YPL078C, strain atp4, stronger effect = lower value 0.989 | S. cerevisiae deletion strains, locus YPL106C, strain sse1, stronger effect = lower value 1.04 | S. cerevisiae deletion strains, locus YPL240C, strain hsp82, stronger effect = lower value 1.04 | S. cerevisiae deletion strains, locus YPL256C, strain CLN2, stronger effect = lower value 1.06 | S. cerevisiae deletion strains, locus YPR119W, strain clb2, stronger effect = lower value 0.987 | S. cerevisiae deletion strains, locus YPR141C, strain kar3, stronger effect = lower value 0.985 | S. cerevisiae deletion strains, locus YPR163C, strain tif3, stronger effect = lower value 0.995 | S. cerevisiae deletion strains, locus YPR167C, strain met16, stronger effect = lower value 0.981 | S. cerevisiae deletion strains, strain wtn01, stronger effect = lower value 0.963 | S. cerevisiae strains, strain wild type, stronger effect = lower value 0.995
